# Source: PubChem BioAssay (Broad Institute)
# Many of the other results were omitted from the sample, so hits are more common in it than they were.
# IDE exosite FP – exo-site inhibitors of human insulin-degrading enzyme; P14735; purified IDE, FL-6b probe fluorescence polarization; active compounds read low; z-score at 20 µM; 17,000 tested, 6.3% active; AID 1259349;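 active means z-score of -3 or lower, meaning strong loss of probe binding signal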;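 further: His-tagged human IDE residues 42-1019 made in E. coli with 30 nM FL-6b probe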
# Target sequence (P14735 42-1019 limits assumed): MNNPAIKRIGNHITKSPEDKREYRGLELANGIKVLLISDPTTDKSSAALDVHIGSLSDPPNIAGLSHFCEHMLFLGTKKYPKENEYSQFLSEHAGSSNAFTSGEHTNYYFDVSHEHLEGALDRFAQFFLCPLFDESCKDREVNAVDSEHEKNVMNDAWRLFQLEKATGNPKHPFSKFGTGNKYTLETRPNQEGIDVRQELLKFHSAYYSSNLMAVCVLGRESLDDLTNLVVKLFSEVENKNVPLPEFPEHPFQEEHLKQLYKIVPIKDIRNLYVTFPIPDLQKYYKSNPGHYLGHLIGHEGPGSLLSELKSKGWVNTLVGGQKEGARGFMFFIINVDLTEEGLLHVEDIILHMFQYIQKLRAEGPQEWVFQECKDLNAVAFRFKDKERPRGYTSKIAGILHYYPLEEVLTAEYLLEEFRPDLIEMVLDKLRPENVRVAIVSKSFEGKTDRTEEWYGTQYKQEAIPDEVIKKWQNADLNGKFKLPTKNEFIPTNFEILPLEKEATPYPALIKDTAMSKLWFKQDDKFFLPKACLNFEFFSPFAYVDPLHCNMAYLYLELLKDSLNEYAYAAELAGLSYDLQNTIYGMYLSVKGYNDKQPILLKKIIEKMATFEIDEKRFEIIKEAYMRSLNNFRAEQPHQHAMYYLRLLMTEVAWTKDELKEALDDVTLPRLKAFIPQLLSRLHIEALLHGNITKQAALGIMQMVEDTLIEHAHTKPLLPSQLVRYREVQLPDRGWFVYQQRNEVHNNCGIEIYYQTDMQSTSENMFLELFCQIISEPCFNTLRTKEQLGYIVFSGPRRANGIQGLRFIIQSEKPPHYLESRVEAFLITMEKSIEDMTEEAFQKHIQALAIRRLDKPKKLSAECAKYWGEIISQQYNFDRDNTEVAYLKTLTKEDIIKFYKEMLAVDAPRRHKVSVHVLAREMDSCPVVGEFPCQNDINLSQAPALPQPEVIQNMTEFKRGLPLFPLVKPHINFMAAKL
# * = called active by the depositor; ! = a repeat was not active.
SMILES,IDE exosite FP
CN1c2ccc(-c3ccc(C#N)cc3)cc2[C@H]2[C@H](CCN2S(=O)(=O)c2ccc(F)cc2)[C@@H]1CO,-0.095
O=C(c1cccc(F)c1)N1CC(=O)N2[C@@H](CO)[C@@H](c3ccc(-c4cccnc4)cc3)[C@@H]2C1,3.3
O=C(C1CCOCC1)N1CC(=O)N2[C@@H](CO)[C@@H](c3ccc(C#Cc4cccc(F)c4)cc3)[C@@H]2C1,-4.8*
COc1ccc(-c2ccc([C@@H]3[C@@H](CO)N4C(=O)CN(C(=O)C5CCC5)C[C@H]34)cc2)cc1,-0.21
O=C(Cc1ccncc1)NCC[C@H]1CC[C@H](NS(=O)(=O)c2ccccc2Cl)[C@H](CO)O1,1.8
CN(C)C(=O)c1ccc(-c2ccc([C@@H]3[C@@H](C#N)N(C(=O)C4CC4)[C@H]3CO)cc2)cc1,1.9
COCC#Cc1ccc([C@H]2[C@H]3CN(C(=O)c4cccnc4)CC(=O)N3[C@H]2CO)cc1,2.4
O=C(Nc1cccc(F)c1)N1CC(=O)N2[C@H](CO)[C@@H](c3ccc(Br)cc3)[C@H]2C1,1.4
Cn1cnc(S(=O)(=O)N2CCCCN3[C@@H](CO)[C@@H](c4ccc(-c5ccc(F)cc5)cc4)[C@@H]3C2)c1,-2.1
CCNC[C@H]1[C@@H](c2ccccc2)[C@@H](CO)N1C(=O)Cc1ccccn1,1.4
COc1ccc(-c2ccc([C@H]3[C@H](C#N)N(C(=O)c4cccc(F)c4)[C@H]3CO)cc2)cc1,2.6
CCCC#Cc1ccc([C@H]2[C@H](C#N)N(S(C)(=O)=O)[C@H]2CO)cc1,-0.24
C/C=C/c1ccc(C2[C@H]3CNC[C@@H]2N3S(=O)(=O)c2ccc(C)cc2)cc1 (stereo not given in full),1.1
O=C(c1cccnc1)N1CC(=O)N2[C@@H](CO)[C@@H](c3ccc(/C=C/c4ccccc4)cc3)[C@@H]2C1,-8.6*
COCC(=O)N1CCCCN2[C@H](C1)[C@H](c1ccc(C#Cc3cccnc3)cc1)[C@@H]2CO,0.39
OC[C@H]1[C@H](c2ccc(-c3ccccc3F)cc2)[C@@H]2CN(Cc3cncnc3)CCCCN12,2.2
CC(C)CC#Cc1ccc([C@@H]2[C@H](CO)N3C(=O)CN(S(C)(=O)=O)C[C@@H]23)cc1,4.5
Cc1ccccc1-c1ccc(C2[C@@H]3CN(C(=O)c4cnccn4)C[C@H]2N3)cc1 (stereo not given in full),-20*!
COc1ccc2c3c([nH]c2c1)[C@H](CO)N(Cc1ccncc1)CC31CN(C(=O)CN(C)C)C1,-0.94
COc1ccccc1-c1ccc([C@H]2[C@@H](CO)N[C@@H]2CNC(=O)C2CC2)cc1,-4.2*
CO[C@H]1CC[C@H]2CCOc3c(C#N)cccc3C(=O)N(C)CC3(CCCCC3)CC(=O)N(C)C[C@H]1O2,0.015
CCCC(=O)N1CC2(C1)CN(Cc1ccccc1F)[C@H](CO)c1c2c2ccc(OC)cc2n1C,0.028
COc1ccc(-c2ccc(C3[C@@H]4CN(Cc5ccccn5)C[C@H]3N4)cc2)cc1 (stereo not given in full),3.7
OC[C@H]1[C@@H](c2ccc(-c3ccccc3F)cc2)[C@@H]2CN(Cc3cncnc3)CCCCN12,-2.7
Cc1nn(C)cc1NC(=O)C[C@H]1CC[C@@H]2[C@H](COc3ccc(NC(=O)C4CCOCC4)cc3C(=O)N2C)O1,-1.2
SMILES,IDE exosite FP
COCC(=O)N1CC(=O)N2[C@H](C1)[C@@H](c1ccc(C#CC3CCCCC3)cc1)[C@@H]2CO,-11*
O=C(NC1CCC1)[C@H]1[C@H](CO)[C@H]2Cn3c(ccc(-c4ccncc4)c3=O)[C@@H]1N2Cc1cocn1,2.2
COCC(=O)N1[C@@H]2CN(C(=O)Nc3ccccc3Cl)c3ccccc3[C@@H]2[C@@H]1CO,0.53
CC(C)NC(=O)Nc1ccc2c(c1)C(=O)N([C@@H](C)CO)C[C@H](C)[C@@H](CN(C)C(=O)C1CCCCC1)OCCCC[C@H](C)O2,0.14
Cc1cccc(-c2ccc([C@@H]3[C@@H](CO)N4CCCCN(S(=O)(=O)c5ccccc5F)C[C@@H]34)cc2)c1,-27*
COc1ccccc1-c1ccc([C@H]2[C@@H](C#N)N[C@@H]2CO)cc1,-0.79
O=C(c1ccncc1)N1CC(=O)N2[C@H](CO)[C@H](c3ccc(-c4cccnc4)cc3)[C@@H]2C1,1.6
CC(C)CC#Cc1ccc([C@H]2[C@@H](CO)N3C(=O)CN(C(=O)NC(C)C)C[C@@H]23)cc1,0.23
COc1cccc(-c2ccc([C@H]3[C@H]4CN(S(=O)(=O)c5cn(C)cn5)CCCCN4[C@H]3CO)cc2)c1,-0.71
O=C(c1ccccn1)N1CC(=O)N2[C@H](CO)[C@H](c3ccc(C#Cc4ccccc4)cc3)[C@H]2C1,-14*
O=S(=O)(c1ccccc1)N1CCCCN2[C@H](CO)[C@H](c3ccc(C#Cc4cccnc4)cc3)[C@@H]2C1,3.4
CCCNC(=O)N1[C@@H](C#N)[C@H](c2ccccc2)[C@@H]1CO,3.5
COCC(=O)N1CCCCN2[C@@H](CO)[C@H](c3ccc(-c4ccc(C)cc4)cc3)[C@@H]2C1,2.4
